Results reported in paper PMC4336329 (PLoS ONE, 2015).
Among all 310,000 compounds or so, about 14,000 (4.5%) showed an effect of 50% or more. The effect is printed as a negative number. The full list was thinned out, with strong results kept by preference.

These compounds were tested against human ether-à-go-go-related gene (hERG) potassium channel (human, UniProt Q12809) (assay: primary screen, population patch clamp on CHO cells stably expressing hERG; higher = less effect of the substance).
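Further: peak tail current of the secondary pulse compared with the same well before compound.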

human ether-à-go-go-related gene (hERG) potassium channel, sequence (Q12809 whole entry, looked up): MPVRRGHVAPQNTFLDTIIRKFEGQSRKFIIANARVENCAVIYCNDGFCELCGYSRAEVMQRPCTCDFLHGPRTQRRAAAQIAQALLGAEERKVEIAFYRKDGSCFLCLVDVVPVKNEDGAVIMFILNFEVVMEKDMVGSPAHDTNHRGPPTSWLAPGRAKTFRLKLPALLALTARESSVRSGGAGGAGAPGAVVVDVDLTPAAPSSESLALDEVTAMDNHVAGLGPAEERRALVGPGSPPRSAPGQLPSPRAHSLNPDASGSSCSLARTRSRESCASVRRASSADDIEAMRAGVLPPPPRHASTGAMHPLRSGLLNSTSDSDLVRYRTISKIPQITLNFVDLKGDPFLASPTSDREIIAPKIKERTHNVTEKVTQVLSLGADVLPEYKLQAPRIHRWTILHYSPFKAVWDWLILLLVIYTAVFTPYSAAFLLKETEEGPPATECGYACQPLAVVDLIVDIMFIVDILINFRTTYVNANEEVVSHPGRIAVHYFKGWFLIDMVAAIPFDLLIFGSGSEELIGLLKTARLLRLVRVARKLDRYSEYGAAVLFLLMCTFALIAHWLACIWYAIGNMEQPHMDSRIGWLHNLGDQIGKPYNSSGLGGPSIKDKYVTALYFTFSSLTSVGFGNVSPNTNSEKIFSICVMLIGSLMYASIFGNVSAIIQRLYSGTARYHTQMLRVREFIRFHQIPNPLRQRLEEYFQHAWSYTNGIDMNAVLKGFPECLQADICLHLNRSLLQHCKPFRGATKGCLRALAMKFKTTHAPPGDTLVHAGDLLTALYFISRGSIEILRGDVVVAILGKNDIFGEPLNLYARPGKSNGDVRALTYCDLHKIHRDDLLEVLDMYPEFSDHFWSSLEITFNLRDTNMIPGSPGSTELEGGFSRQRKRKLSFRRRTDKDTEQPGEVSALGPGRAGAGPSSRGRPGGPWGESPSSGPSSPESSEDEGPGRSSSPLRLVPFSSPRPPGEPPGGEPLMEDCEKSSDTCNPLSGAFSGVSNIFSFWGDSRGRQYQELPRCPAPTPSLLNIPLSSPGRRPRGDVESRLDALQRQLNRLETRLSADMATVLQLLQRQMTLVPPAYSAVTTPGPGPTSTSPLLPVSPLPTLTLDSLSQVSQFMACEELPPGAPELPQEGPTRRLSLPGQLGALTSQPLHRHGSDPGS

Row | Compound | hERG current change (%, negative = inhibition) at 10uM [%]
1 | COc1ccc(CN2CCN(CC3CC3)CC2CCO)cc1C (stereo not shown) | -0.194
2 | COc1ccc(CCNC(=O)c2ccccc2C(=O)NCCc2ccc(OC)c(OC)c2)cc1OC | 3.48
3 | CCc1ccccc1NC(=S)N(Cc1cccnc1)Cc1ccco1 | -18.8
4 | CC(=O)c1c2c3c(cccc3n(C)c1=O)C(=O)c1ccccc1-2 | -1.1
5 | CCOCCCNC(=O)c1ccc(OC)c(OC2CCN(C(C)C)CC2)c1 | 10.7
6 | Cc1ccc(S(=O)(=O)C2(C(=O)N3CCN(c4cc(C)ccc4C)CC3)CC2)cc1 | -15.2
7 | OC1(c2cccs2)CN(c2ccc(Br)cc2)C2=[N+]1CCCS2.[Br-] (stereo not shown) | -72.1
8 | Cl.NS(=O)(=O)c1ccc(CCNCc2cccnc2)cc1 | 18.4
9 | O=C(CSc1n[nH]c(=O)[nH]c1=O)c1ccc(Cl)cc1Cl | 16.1
10 | COc1ccc(CCn2c(=O)[nH]c3cc(C(=O)NCCCN4CCOCC4)ccc3c2=O)cc1OC | 28.6
11 | CCC1(C)Cc2c(sc3nnn(CC(=O)Nc4ccccc4)c(=O)c23)CO1 (stereo not shown) | -27.3
12 | CS(=O)(=O)Nc1ccc(N2CCN(c3ccc(C(F)(F)F)cn3)CC2)nc1 | -4.03
13 | COCC(=O)N1CCN(c2cccc(Cl)c2)CC1 | -8.46
14 | COc1ccc(S(=O)(=O)N2CCCCCC2)cc1C(=O)N1CCN(c2ccccc2O)CC1 | -70.6
15 | N#Cc1cc2c(nc1SCC(=O)O)CCCCC2 | 3.05
16 | O=C(c1cc(F)ccc1F)C1CCCN(Cc2cccn2-c2ccccn2)C1 (stereo not shown) | -77.9
17 | O=S(=O)(Cc1cccc(F)c1)c1c[nH]c2ccccc12 | 8.65
18 | c1ccc(-c2cn(C[C@H]3CC[C@H](Cn4cc(-c5ccccn5)nn4)O3)nn2)nc1 | -9.3
19 | CCNc1nc(CN2CCOCC2)nc2sc3c(c12)CCC3 | -7.54
20 | C/C(=N\NC(=O)c1nc2ccccn2c1C)c1cc2ccccc2o1 | -63
21 | CCOc1ccc(CCN2CN(CC)CNC2=S)cc1OCC | -0.457
22 | CCCCN(CC)CCNC(=O)c1cc2c(C)nc3ccccc3c2o1 | -53.5

Row | Compound | hERG current change (%, negative = inhibition) at 10uM [%]
23 | CN(c1ccc(OCC(=O)OCC(=O)NCc2ccco2)cc1)S(=O)(=O)c1ccc2ccccc2c1 | 2.22
24 | CCN1CCN(C(c2cccs2)C(C)NC(=S)Nc2cc(C)ccc2C)CC1 (stereo not shown) | -68.5
25 | O=C(c1ccccn1)N1CCCC(N2CCN(c3ccc(F)cc3)CC2)C1 (stereo not shown) | -37.2
26 | c1ccc(N2CCN(c3ncnc4sc5c(c34)CCC5)CC2)cc1 | 12.4
27 | Cc1nc2scc(C)n2c(=O)c1S(=O)(=O)N1CCN(c2ccccc2)CC1 | -26.3
28 | Oc1ccc(CCc2n[nH]c(=S)n2-c2ccc(F)cc2)cc1 | -22.2
29 | CCN1CCN(CCCN(Cc2ccco2)C(=S)Nc2cc(Cl)ccc2C)CC1 | -61.9
30 | CCOc1ccc(NC(=O)CSc2nc3nc4c(cc3c(=O)n2CC)COC(C)(C)C4)cc1 | 0.831
31 | CCOc1ccc(OCC)c(NC(=O)C2CCCN(S(=O)(=O)c3c(C)n[nH]c3C)C2)c1 (stereo not shown) | 8.8
32 | Cc1ccc(C)c(S(=O)(=O)N/N=C/c2cccnc2)c1 | 7.65
33 | CCOC(=O)c1ccc(Oc2nc(OC)nc(N(C)C)n2)cc1 | 6.27
34 | Cc1cccn2c(=O)nc(SCC(=O)N3CCC(C)CC3)nc12 | -39.5
35 | COc1ccc(-c2cc(-c3ccccc3)nc3ncnn23)cc1 | -56.4
36 | CCCCN1C(=O)C(=O)N(CC(=O)N2CCc3ccccc32)C1=O | 5.05
37 | O=C(CC12CC3CC(CC(C3)C1)C2)N1CCCOC1 | -3.81
38 | CCCn1c(C(O)c2ccc(C)cc2)nc2ccccc21 (stereo not shown) | 15.8
39 | O=C(NCc1nnc2c3ccccc3c(-c3ccccc3)nn12)c1ccccc1Cl | -78.9
40 | Cc1nc(C)n(C(C)CNS(=O)(=O)c2ccc(Cl)cc2)n1 (stereo not shown) | 13.9
41 | O=C(CNS(=O)(=O)c1ccccc1)NCC(=O)OCc1ccc(Br)cc1 | -6.92
42 | CC(C)=CCCC(C)CN1CCC(O)CC1 (stereo not shown) | -2.96
43 | COc1cccc(C2C(C(=O)Nc3ccc(C)cc3C)=C(C)Nc3ncnn32)c1OC (stereo not shown) | 7.02
44 | COc1cc(CNCCO)cc(Br)c1OCc1ccccc1.Cl | -25.4

Row | Compound | hERG current change (%, negative = inhibition) at 10uM [%]
45 | O=C1COc2ccc(S(=O)(=O)CCC(=O)N3CCN(c4ccccc4)CC3)cc2N1 | -13.1
46 | O=C(CSc1nnc(CNC(=O)c2ccco2)o1)Nc1ccccc1 | 17.2
47 | Cc1[nH]n(-c2ccccc2)c(=O)c1C=NCC1CCCO1 (stereo not shown) | 13.8
48 | Cc1cc(C(=O)Nc2ccc(F)cc2)c2ccccc2n1 | -0.679
49 | CC(NC(=O)Nc1ccccc1)C(c1cccs1)N1CCN(C)CC1 (stereo not shown) | -17.8
50 | CC1(C)Cc2cccc(OCC(=O)N3CCN(c4ccc([N+](=O)[O-])cc4)CC3)c2O1 | -70.3
51 | O=C(c1cc(COc2ccc(F)cc2Cl)on1)N(Cc1ccncc1)CC1CCCO1 (stereo not shown) | -60.7
52 | Cc1cc(=O)[nH]c(N/N=C/C(C)c2ccccc2)n1 (stereo not shown) | 7.54
53 | CCCCN(CC)C(=O)c1cc2cc3ccc(Cl)cc3nc2o1 | -9.93
54 | COc1cccc(SCc2noc(C(=O)NCC3CC3)c2C(=O)NCC2CC2)c1 | -43.5
55 | Cc1cc(=O)n2nc(N3CCCC(C(=O)NCc4cccc(Br)c4)C3)sc2n1 (stereo not shown) | -30.2
56 | O=C(c1ccc(-n2ccnc2)cc1)N1CCCC(CO)(Cc2cccc(Cl)c2)C1 (stereo not shown) | -60.4
57 | Cc1nn(C)cc1NC(=O)c1cc2nc(-c3ccco3)cc(C(F)(F)F)n2n1 | 4.66
58 | O=C(Cn1cc(C(F)(F)F)ccc1=O)N/N=C/c1ccccc1O | -7.65
59 | CCOC(=O)c1cnc(SCC(=O)Nc2ccccc2C(=O)OC)nc1N | -13.1
60 | O=C(/C=C/c1ccc(S(=O)(=O)N2CCOCC2)cc1)NCc1ccccc1 | -4.31
61 | O=C(COC(=O)c1cc([N+](=O)[O-])ccc1NCCO)Nc1ccc2c(c1)OCO2 | 5.75
62 | Cc1c(CCOC(=O)c2cc([N+](=O)[O-])cc([N+](=O)[O-])c2)sc[n+]1CC(=O)c1ccc(Br)cc1.[Br-] | -40.7
63 | CCOc1ccccc1C1CC(c2ccc(Br)cc2)Nc2nc(N)nn21 (stereo not shown) | -55.1
64 | Cn1c(O)c(C=NC2CCN(Cc3ccccc3)CC2)c(=O)n(C)c1=O | -20.4
65 | Cl.OC(COCCC12CC3CC(CC(C3)C1)C2)CN1CCCC1 (stereo not shown) | -30.3
66 | O=C(Cn1ccc([N+](=O)[O-])n1)N1CCc2ccccc21 | -2.32

Row | Compound | hERG current change (%, negative = inhibition) at 10uM [%]
67 | CCOc1ccc(OCCOCCN2CCc3ccccc3C2)cc1 | -74.8
68 | O=C(CN1CCC(C(=O)c2ccc3c(c2)OCCO3)CC1)NCc1ccc(F)cc1 | -30.2
69 | CCc1cc(C(=O)N2CCc3c([nH]c4ccccc34)C2c2ccc(OC)cc2F)no1 (stereo not shown) | 15.7
70 | COc1ccc(OCC(=O)Nc2ccc(N3CCN(C(=O)c4ccccc4)CC3)c(Cl)c2)cc1 | -19.4
71 | Nc1nc(CN2CCN(c3ccccn3)CC2)nc(Nc2ccc(Cl)cc2)n1 | -74.8
72 | COc1ccccc1NC(C)=[N+](C)CCNS(=O)(=O)c1ccc(Cl)cc1.[I-] | -58.7
73 | CN1/C(=C/C=C(C#N)C#N)C=Cc2ccccc21 | 11.5
74 | O=C(NCC(c1cccs1)N1CCOCC1)c1ccc(Cl)c([N+](=O)[O-])c1 (stereo not shown) | -31.9
75 | COc1cc(C(=O)N2CCN(C/C=C/c3ccccc3)CC2)cc(OC)c1C | -30.2
76 | [Cl-].c1ccc(C[n+]2c(-c3ccccc3)csc2Nc2ccccc2)cc1 | 19.6
77 | CCCCn1c(SCC(=O)N2CCCC2)nc2cc(S(N)(=O)=O)ccc21 | 9.3
78 | CCN(CC)CCCN1C(=O)CSC1c1ccc2c(c1)OCO2.Cl (stereo not shown) | -39.2
79 | COc1ccc(Cl)cc1NC(=O)CN1CCC(n2nnc3cc(C)ccc32)CC1 | -24.2
80 | COc1ccc(CCNC(=O)c2cc(-c3ccccn3)nc3c(Cl)cccc23)cc1OC | 10.5
81 | CC1(C)Cc2c(cnn2-c2cccc(F)c2)C(NC(=O)CSc2ccccn2)C1 (stereo not shown) | -20.6
82 | O=C(Nc1ccc(F)cc1F)C1CCN(c2ncnc3c2sc2cccc(F)c23)CC1 | 3.98
83 | COc1ccc(Nc2cc(C(=O)NCCCN3CCOCC3)c3ccccc3n2)cc1 | -26.5
84 | CC(C)c1nc(N2CCOCC2)c(C#N)c2c1COC(C)(C)C2 | 9.56
85 | COc1ccc(N(Cc2ccccc2)S(=O)(=O)c2cc(C(=O)O)ccc2Cl)cc1 | 5.3
